23 molecules from PubChem BioAssay (Tox21) can be followed below.

SMILES strings stand for the structures. A number with no mark means an inactive call. Results filed as inconclusive are left out. Active and inactive are the calls of the source. Calls follow the shape of the dose curve; as a rule, active = well fitted curve in the direction sought with a large enough effect in the repeat runs; inconclusive = weak or mixed curves; inactive = no such curve, though single readings can be large; an effect the other way counts as inactive or inconclusive.

Assay [1] can be described thus: A CellTox Green Cytotoxicity Assay to monitor cytotoxicity in HEK293 cells - 32 hour (AID 1224881). Also: nearly all actives have a fitted effect of over 40% in size. Also: potency is read from the fitted curve at half-maximal effect. Particulars: CellTox Green fluorescence; series mostly up to 76.8 µM. Summed up:
(§1)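 Nonlytic real-time cytotoxicity: HEK293 + CellTox Green reagent plated, 5 h preincubation, pintool compound addition (23 nL in DMSO), 37 C for 40 h, fluorescence measured at successive time points.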

A short description of assay [2]: A CellTox Green Cytotoxicity Assay to monitor cytotoxicity in HepG2 cells - 0 hour (AID 1224882). Also: nearly all actives have a fitted effect of over 35% in size. Particulars: CellTox Green fluorescence; series mostly up to 76.8 µM. Put shortly:
(§2)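 Read-out is fluorescence of a cyanine dye excluded from live cells that stains DNA of dead HepG2 cells, with signal proportional to cytotoxicity. Plates were read at 0, 8, 16, 24, 32 and 40 h after compound addition.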

Assay [3] can be described thus: A CellTox Green Cytotoxicity Assay to monitor cytotoxicity in HepG2 cells - 32 hour (AID 1224883). Also: nearly all actives have a fitted effect of over 50% in size. Also: potency is read from the fitted curve at half-maximal effect. Particulars: CellTox Green fluorescence; series mostly up to 76.8 µM. Put shortly: as §2
Assay [4] can be described thus: A CellTox Green Cytotoxicity Assay to monitor cytotoxicity in HEK293 cells - 8 hour (AID 1224884). Also: nearly all actives have a fitted effect of over 35% in size. Also: potency is read from the fitted curve at half-maximal effect. Particulars: CellTox Green fluorescence; series mostly up to 76.8 µM. Put shortly:
as §1

Assay [5] is described as follows: qHTS RealTime-Glo MT Cell Viability Assay in HepG2 cells - 16 hour (AID 1224885). Also: nearly all actives have a fitted effect of over 50% in size. Also: potency is read from the fitted curve at half-maximal effect. The settings on record: RealTime-Glo luminescence; series mostly up to 76.8 µM. Put shortly:
(§3)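 Tox21 10K library screened in qHTS format on HepG2 cells carrying RealTime-Glo reagents. Compounds were added after a 5 h preincubation, and the luminescent signal from continuous culture was measured repeatedly during 40 h treatment.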

Assay [6] can be described thus: qHTS RealTime-Glo MT Cell Viability Assay in HEK293 cells - 8 hour (AID 1224887). Also: top concentration of the series differs between compounds; nearly all actives have a fitted effect of over 50% in size. Particulars: RealTime-Glo luminescence; series mostly up to 76.8 µM. Put shortly: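 Cells were seeded together with NanoLuc luciferase and a prosubstrate that viable cells reduce to a luciferase substrate. After a 5 h incubation at 37 C/5% CO2, compounds were added and luminescence was measured repeatedly during 40 h of treatment.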
(In general: Quantitative high-throughput screening tests each substance at several concentrations.)

Assay [7] is described as follows: A CellTox Green Cytotoxicity Assay to monitor cytotoxicity in HEK293 cells - 16 hour (AID 1224888). Also: nearly all actives have a fitted effect of over 35% in size. Also: potency is read from the fitted curve at half-maximal effect. The settings on record: CellTox Green fluorescence; series mostly up to 76.8 µM. Summed up:
as §1

A short description of assay [8]: qHTS RealTime-Glo MT Cell Viability Assay in HepG2 cells - 0 hour (AID 1224889). Also: nearly all actives have a fitted effect of over 50% in size. Particulars: RealTime-Glo luminescence; series mostly up to 76.8 µM. Put shortly:
as §3

Assay [9] in a line: A CellTox Green Cytotoxicity Assay to monitor cytotoxicity in HepG2 cells - 8 hour (AID 1224890). Also: nearly all actives have a fitted effect of over 45% in size. Also: potency is read from the fitted curve at half-maximal effect. Particulars: CellTox Green fluorescence; series mostly up to 76.8 µM. Put shortly:
as §2

The nature of assay [10]: qHTS RealTime-Glo MT Cell Viability Assay in HEK293 cells - 24 hour (AID 1224886). Particulars: RealTime-Glo luminescence; series mostly up to 76.8 µM. Put shortly: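 Luminescence generated by NanoLuc from substrate produced by living HEK293 cells served as the viability signal. Each value reflects the reading at its stated time point during continuous 40 h compound exposure at 37 C.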
% is scaled to controls: 0 for no effect and ±100 for the full control effect.

Take `CN(C)c1ccc(CCO)cc1`: the Potency entry in assay [1], in assay [2], in assay [3], in assay [4], in [5] and in assay [6] was “inactive” in each case. Also, the Potency result in assay [7], in assay [8] and in assay [9] was “inactive” in each case.
Turning to `O=S(=O)(Oc1ccc(Cl)cc1)c1ccccc1`, the Potency result in assay [1], in [2], in assay [3], in assay [4], in [5] and in assay [7] was “inactive” in each case. In assay [8], the Potency result was “inactive”.
Turning to `Cc1ccc(C(=O)Oc2ccc(C(O)CNC(C)(C)C)cc2OC(=O)c2ccc(C)cc2)cc1` (stereo unspecified), the Potency in assay [1] was 26.8 µM (active); in assay [3] it was 19 µM (active); in assay [4] it was 23.9 µM (active); in assay [5], 21.3 µM (active); in assay [7], 26.8 µM (active); in assay [9] it was 23.9 µM (active). In addition, the Potency entry in assay [2] and in assay [8] was “inactive” in each case.
As for `O=C(OCCCCCCOC(=O)c1ccccc1)c1ccccc1`, the Potency entry in [1], in assay [2], in [3], in assay [4], in [5] and in assay [7] was “inactive” each time. Further, the Potency result in assay [8] and in assay [9] was “inactive” in each case.
Regarding `COc1cc(Cl)c(OC)cc1N`, the Potency entry in [1], in assay [2], in [3], in assay [4], in [5] and in assay [10] was “inactive” each time. Besides, the Potency result in assay [7], in assay [8] and in assay [9] was “inactive” in each case.
Turning to `CO[C@@H]1[C@H](OC(=O)/C=C/C=C/C=C/C=C/C(=O)O)CC[C@]2(CO2)[C@H]1[C@@]1(C)O[C@@H]1CC=C(C)C`, the Potency entry in [1], in assay [2], in assay [3], in assay [4], in [5] and in assay [6] was “inactive” each time. Besides, the Potency entry in assay [7], in assay [8] and in assay [9] was “inactive” each time.
On to `Cc1cccc(Nc2ccccc2)c1`, for which the Potency was 34.7 µM (active) in [1], 38.9 µM (active) in [3] and 49 µM (active) in assay [9]. For the same molecule, the Potency entry in assay [2], in assay [4], in assay [5], in [10], in assay [7] and in assay [8] was “inactive” throughout.
Take `C[N+]1(CC2COC(c3ccccc3)(C3CCCCC3)O2)CCCCC1` (stereo unspecified): the Potency entry in assay [1], in assay [2], in assay [3], in assay [4], in assay [5] and in [6] was “inactive” each time. Further, the Potency result in assay [7], in assay [8] and in assay [9] was “inactive” each time.
In the case of `COC(=O)c1ccc(I)cc1S(=O)(=O)NC(=O)Nc1nc(C)nc(OC)n1`, the Potency entry in assay [1], in assay [2], in assay [3], in [5], in assay [10] and in assay [6] was “inactive” in each case. For the same molecule, the Potency result in [7], in [8] and in [9] was “inactive” in each case.
In the case of `COc1ccnc(CS(=O)c2nc3ccc(OC(F)F)cc3[nH]2)c1OC` (stereo unspecified), the Potency entry in [1], in [2], in assay [3], in assay [5], in [10] and in assay [6] was “inactive” in each case. Further, the Potency result in [8] and in assay [9] was “inactive” each time.
Take `Nc1ncn([C@H]2C[C@H](O)[C@@H](CO)O2)c(=O)n1`: the Potency entry in assay [1], in [2], in [3], in assay [5], in assay [10] and in assay [6] was “inactive” throughout. The Potency result in [7], in assay [8] and in assay [9] was “inactive” in each case.
`CC(=O)c1cccc([N+](=O)[O-])c1`: the Potency entry in assay [1], in assay [2], in assay [4], in assay [5], in assay [10] and in [6] was “inactive” throughout. The Potency entry in assay [7] and in assay [8] was “inactive” each time.
As to `CCC(Cl)CCC(Cl)C(Cl)CC(Cl)C(Cl)C(Cl)CCl` (stereo unspecified), the Potency result in assay [1], in assay [2], in assay [4], in assay [5], in assay [10] and in assay [6] was “inactive” in each case. Further, the Potency entry in assay [7] and in [8] was “inactive” in each case.
Turning to `CN1Cc2cc(C(=O)N3CCC(C4CCNCC4)CC3)ccc2NC(CC(=O)O)C1=O` (stereo unspecified), the Potency result in [1], in assay [2], in assay [3], in [5], in [10] and in assay [6] was “inactive” in each case. Further, the Potency entry in assay [7], in assay [8] and in assay [9] was “inactive” in each case.
Take `Cc1cc(C(=O)O)ccc1[N+](=O)[O-]`: the Potency entry in assay [1], in assay [2], in [3], in [5], in assay [10] and in [6] was “inactive” in each case. The Potency result in assay [7], in assay [8] and in assay [9] was “inactive” throughout.
As for `C#Cc1cccc(Nc2ncnc3cc(OCCOC)c(OCCOC)cc23)c1`, the Potency result in assay [1], in assay [2], in assay [3], in [5], in assay [10] and in assay [6] was “inactive” each time. The Potency result in assay [7], in assay [8] and in [9] was “inactive” in each case.
For the molecule `CCCCC1=NC2(CCCC2)C(=O)N1Cc1ccc(-c2ccccc2-c2nn[nH]n2)cc1`, the Potency entry in [1], in [2], in [4], in [5], in [10] and in assay [6] was “inactive” each time. In addition, the Potency entry in assay [7] and in assay [8] was “inactive” in each case.
With `Cc1oc2c(NC(=O)c3c(Cl)cccc3Cl)cccc2c1C(C)(C)O`, the Potency result in assay [1], in [2], in assay [6], in [7], in assay [8] and in assay [9] was “inactive” in each case. In [3], the Potency is 49 µM (active).
For `CN(C)c1ccc(/C=C/c2ccc([N+](=O)[O-])cc2)cc1`, the figures for the cytotoxicity increase in assay [1], in [3] and in assay [9] were 15.1% [at 6.97 µM], 16% [at 6.97 µM] and 23.9% [at 6.97 µM], respectively. In addition, the cytotoxicity in [2] was 4.44% [at 6.97 µM]. The activity change, negative = cytotoxic in assay [5] was -7.1% [at 6.97 µM]. Further, the figures for the activity change, negative = cytotoxicity in assay [10], in assay [6] and in [8] were -4.06% [at 6.97 µM], -2.66% [at 6.97 µM] and -8.4% [at 6.97 µM], respectively.
`CCC(C)(C)CC`: the Potency entry in assay [1], in assay [2], in assay [3], in assay [5], in assay [10] and in assay [6] was “inactive” each time. The Potency entry in assay [7], in assay [8] and in assay [9] was “inactive” each time.
On to `COc1ccc(C(=O)Nc2nc3ccccc3c(NCc3ccccc3)c2C#N)cc1`, for which the Potency result in assay [1], in [2], in [3], in assay [10], in assay [6] and in [7] was “inactive” each time. Also, the Potency result in assay [9] is “inactive”.
In the case of `O[C@@H](COc1cccc2ncccc12)CN1CCN(C2c3ccccc3[C@@H]3[C@H](c4ccccc42)C3(F)F)CC1` (stereo partly specified), the Potency entry in assay [1], in assay [2], in assay [3], in assay [7], in assay [8] and in assay [9] was “inactive” throughout.
Regarding `C[Si](C)(CCCN)O[Si](C)(C)CCCN`, the Potency entry in assay [1], in assay [2], in assay [3], in assay [5], in assay [10] and in assay [6] was “inactive” throughout. Further, the Potency entry in assay [7], in assay [8] and in assay [9] was “inactive” each time.
